Assay outcomes from PubChem.
Sampled rows, rich in hits. Any-hit rate of the full collection: about 6.8%.
Pf Dd2 inh – P. falciparum Dd2 growth inhibitors, primary screen, SYBR Green fluorescence, single dose replicates; 72 h; hits give low values; activity change, % at 10 µM; actives 2.3% (n = 94,000); AID 1159554, 2015; in the data active = activity change below about -80%; inconclusive = no clear call, values can overlap the other calls
T cruzi growth-1 – T. cruzi intracellular proliferation inhibitors, primary screen, cell-based, beta-gal Tulahuen parasites, NIH3T3 host, luminescence; T. cruzi beta-gal in NIH3T3, GalScreen luminescence, 90 h; inhibition, % at 8.34 µM; actives 5.9% (n = 77,000);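 active = mean inhibition above about 93%, with at least 55% of replicates each passing it, limit read from the data, passing the limit was not always enough; inconclusive = only one of those two conditions holds; inactive = neither condition holds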
C diff HTS – C. difficile growth inhibitors, primary screen, HTS. actives 0.25% (n = 86,000). Clostridium difficile clinical isolate growth, OD600, 24 h; hits give low values. AID 1259249, 2017. growth activity, negative = inhibition, % at 16 µg/mL (by protocol);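 active = mean growth activity at or below -80% and every replicate also at or below -80%; inconclusive = mean at or below -80% but some replicate above -80%; inactive = mean growth activity above -80%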;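 also: 0% = DMSO wells and -100% = levofloxacin 16 µg/mL wells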
T cruzi growth-2 – T. cruzi intracellular proliferation inhibitors, confirmation, cell-based, NIH3T3 host, beta-gal parasite, luminescence, cherry-pick; shares compounds with T cruzi growth-1; T. cruzi beta-gal in NIH3T3, GalScreen luminescence, 90 h; inhibition, % at 8.35 µM; actives 72% (n = 5,600);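 active = mean replicate inhibition above about 95% and at least 55% of replicates individually reaching it, limit read from the data; inconclusive = only one of the two criteria is met; inactive = neither criterion is met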
T cruzi growth-3 – inhibitors of intracellular T. cruzi replication, confirmation, NIH3T3 host cells, beta-gal parasites, cherry-pick, set 2; shares compounds with T cruzi growth-1; T. cruzi beta-gal in NIH3T3, GalScreen luminescence, 90 h; inhibition, % at 2.09 µM; actives 21% (n = 5,600);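 active = mean inhibition above about 95%, with at least 55% of replicates also reaching it, limit read from the data; inconclusive = meets just one of the two conditions; inactive = meets neither condition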;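 also: plate controls were neutral control median for no effect and positive control median for full effect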
3T3 cytotox – cytotoxicity in mouse NIH/3T3 fibroblasts, confirmation, cytotoxicity control for T. cruzi proliferation inhibitor project, cell-based, cherry-pick, single point. shares compounds with T cruzi growth-1. NIH/3T3 viability, CellTiter-Glo ATP luminescence, 90 h. cytotoxicity (signal decrease), % at 8.35 µM. actives 14% (n = 5,600). AID 651742, 2012;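 active = mean signal decrease across replicates above about 35% based on untreated-well scatter, with enough replicates individually passing, limit read from the data; inconclusive = no rule stated though some were filed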;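 also: 0% = median of neutral control wells and 100% = median of positive control wells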
3T3 cytotox 2 – NIH/3T3 fibroblast cytotoxicity, confirmation, cytotoxicity control, cell-based, cherry-pick, single point, set 2; AID 651744, 2012; inhibition, % at 24.9 µM; actives 56% (n = 5,600); shares compounds with T cruzi growth-1; NIH/3T3 viability, CellTiter-Glo ATP luminescence, 90 h;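 active = mean loss of cell viability signal at or above a set limit, and enough replicates individually reaching it; inconclusive = meets only the mean limit or only the replicate share; inactive = meets neither condition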;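 also: 0% = median of neutral control wells and 100% = median of positive control wells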
Active calls of the source: *; ? = inconclusive; · = not tested or not shown.

SMILES | Pf Dd2 inh | T cruzi growth-1 | C diff HTS | T cruzi growth-2 | T cruzi growth-3 | 3T3 cytotox | 3T3 cytotox 2
CCC(=O)N1C[C@@H]2[C@H](c3ccccc31)[C@@H](CO)N2C(=O)CC1CC1 | -72 | 6 | 0 | · | · | · | ·
CC(C)C(=O)Nc1ccc2c(c1)C(=O)N(C)[C@@H]1CC[C@H](CC(=O)NCc3ccccc3F)O[C@@H]1CO2 | 0 | -15 | -6 | · | · | · | ·
CC(C)NC(=O)N1C[C@H]2[C@@H](c3ccccc31)[C@@H](CO)N2C(=O)C1CCCC1 | -11 | -11 | 4 | · | · | · | ·
COc1ccc(C#Cc2ccc3c(c2)[C@@H]2[C@@H](CCN2C(=O)c2ccccc2F)[C@@H](CO)N3)cc1 | -35 | 106* | 31 | 102* | 70 | 20 | 17
CN(C)C(=O)C[C@@H]1C[C@H]2c3cc(NS(=O)(=O)c4ccc(F)cc4)ccc3O[C@H]2[C@@H](CO)O1 | 24 | ? | 2 | -15 | 1 | -5 | -10
CC(=O)N1CCCCN2[C@@H](CO)[C@@H](c3ccc(-c4cccc(C)c4)cc3)[C@@H]2C1 | 22 | ? | -6 | 53 | 50 | 42* | 62*
CCC(=O)Nc1ccc2c(c1)C(=O)N(C)C[C@H](OC)[C@H](C)CN(C(=O)Cc1ccccn1)[C@@H](C)CO2 | -7 | 4 | · | · | · | · | ·
C[C@@H]1CCCCO[C@@H](CN(C)Cc2ccc(C(=O)O)cc2)[C@H](C)CN([C@H](C)CO)C(=O)c2cc(NC(=O)Nc3ccc(C(F)(F)F)cc3)ccc2O1 | 23 | 42 | -5 | · | · | · | ·
C[C@H]1CN([C@@H](C)CO)C(=O)c2cc(NC(=O)CCCCCC(=O)Nc3ccccc3N)ccc2O[C@H]1CN(C)S(=O)(=O)c1cn(C)cn1 | 16 | -87 | -5 | · | · | · | ·
C[C@@H]1CCCCO[C@H](CN(C)S(=O)(=O)c2cccs2)[C@@H](C)CN([C@H](C)CO)C(=O)c2cc(NS(=O)(=O)c3ccc(Cl)cc3)ccc2O1 | -12 | 66 | 3 | · | · | · | ·
COc1ccc(CN(C)C[C@@H]2Oc3ccc(NS(=O)(=O)c4ccc(Cl)cc4)cc3CC(=O)N([C@H](C)CO)C[C@H]2C)cc1 | -9 | 101* | -17 | 113* | 84 | -2 | -8
COc1ccc2c3c([nH]c2c1)[C@@H](CO)N(C(=O)Nc1ccc(F)cc1)CC31CN(Cc2ccc(F)cc2)C1 | -67 | · | 2 | · | · | · | ·
O=C(C[C@@H]1CC[C@@H]2[C@H](COC[C@@H](O)CN2Cc2cc(F)ccc2F)O1)N[C@@H]1CCN(Cc2ccccc2)C1 | -11 | 95 | -2 | · | · | · | ·
N#Cc1cccc(-c2ccc3c(c2)[C@H]2[C@H](CCN2S(=O)(=O)c2ccccc2F)[C@H](CO)N3)c1 | 15 | 110* | 8 | 94 | 82 | 47* | 74*
C[C@@H]1CN([C@H](C)CO)C(=O)c2cc(NC(=O)Nc3cccc4ccccc34)ccc2O[C@@H](C)CCCCO[C@@H]1CN(C)Cc1ccc2c(c1)OCO2 | -89* | ? | · | 98* | 109* | 31 | 38*
C[C@H]1CN([C@@H](C)CO)C(=O)Cc2cc(NC(=O)Nc3ccc(C(F)(F)F)cc3)ccc2O[C@H]1CN(C)C(=O)Nc1ccc(F)cc1 | 21 | 10 | 10 | · | · | · | ·
CC(C)CC#Cc1cnc2c(c1)C(=O)N([C@H](C)CO)C[C@H](C)[C@@H](CN(C)Cc1cccc(F)c1)O2 | -46 | 112* | 5 | 106* | 74 | 7 | 107*
Cc1ccc(-c2ccc3c(c2)O[C@@H](CN(C)C(=O)Nc2ccccc2)[C@H](C)CN([C@@H](C)CO)S3(=O)=O)cc1 | -49 | · | -3 | · | · | · | ·
C[C@@H]1CCCCO[C@H](CN(C)S(=O)(=O)c2ccc(Cl)cc2)[C@@H](C)CN([C@H](C)CO)C(=O)c2cc(NS(=O)(=O)c3cccs3)ccc2O1 | · | 87 | -10 | · | · | · | ·
CC(=O)N1[C@@H]2Cn3c(ccc(-c4ccccc4)c3=O)[C@H]1[C@@H](C(=O)NCCCN1CCOCC1)[C@@H]2CO | 35 | · | -5 | · | · | · | ·
C[C@H](CO)N1C[C@H](C)[C@H](CN(C)Cc2ccc3cccnc3c2)OCc2cn(nn2)CCCC1=O | -9 | 72 | -3 | · | · | · | ·
CCC(=O)N[C@H]1CC[C@@H](CCNC(=O)Nc2ccc(C(F)(F)F)cc2)O[C@H]1CO | -28 | 55 | · | · | · | · | ·
CCC(=O)N(C)C[C@@H]1Oc2cc(C3=CCCC3)ccc2S(=O)(=O)N([C@@H](C)CO)C[C@@H]1C | -38 | 41 | 3 | · | · | · | ·
CN1C(=O)c2cc(NC(=O)c3ccc(F)c(F)c3)ccc2OC[C@H]2O[C@H](CC(=O)N[C@H]3CCN(Cc4ccccc4)C3)CC[C@H]21 | · | 102* | 1 | 107* | 65 | 5 | 22
C/C=C/c1ccc([C@@H]2[C@@H](CO)N(C(C)=O)[C@@H]2CNC(=O)CC2CC2)cc1 | -11 | ? | -2 | 73 | 13 | 11 | 24
SMILES | Pf Dd2 inh | T cruzi growth-1 | C diff HTS | T cruzi growth-2 | T cruzi growth-3 | 3T3 cytotox | 3T3 cytotox 2
N#C[C@@H]1[C@@H](c2ccc(-c3cccc(F)c3)cc2)[C@@H](CO)N1c1nc(-c2ccccc2)cs1 | -51 | 99* | 0 | 110* | 99* | 29 | 16
Cc1noc(C)c1NC(=O)Nc1ccc2c(c1)CC(=O)N([C@H](C)CO)C[C@@H](C)[C@H](CN(C)C(=O)NC1CCCCC1)O2 | 38 | 0 | -2 | · | · | · | ·
C[C@@H]1CN([C@H](C)CO)C(=O)c2cc(NC(=O)Nc3ccc(C(F)(F)F)cc3)ccc2O[C@@H](C)CCCCO[C@H]1CN(C)S(=O)(=O)c1ccc(F)cc1 | -48 | 90 | · | · | · | · | ·
COc1ccc(C(=O)Nc2ccc3c(c2)OC[C@H](C)NC[C@@H](C)[C@H](OC)CN(C)C3=O)cc1 | 7 | -21 | -8 | · | · | · | ·
Cc1ccc(-c2ccc3c(c2)O[C@@H](CN(C)C(=O)Nc2ccc(F)cc2)[C@@H](C)CN([C@@H](C)CO)S3(=O)=O)cc1 | -44 | 121* | 51 | 97* | 66 | 53* | 81*
CCCC(=O)Nc1ccc2c(c1)C(=O)N(C)[C@@H]1CC[C@H](CC(=O)Nc3ccccc3)O[C@@H]1CO2 | 5 | -47 | 7 | · | · | · | ·
C[C@@H]1CCCCO[C@@H](CN(C)S(=O)(=O)c2cccs2)[C@H](C)CN([C@H](C)CO)C(=O)c2cc(NC(=O)Nc3ccc(C(F)(F)F)cc3)ccc2O1 | -69 | 88 | 2 | · | · | · | ·
